Data on 13 compounds can be found in PubChem BioAssay (NCI).

The panel holds about 83,000 compounds, 20% with a hit somewhere; the sample as a whole holds those more often.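 Single-concentration screen, 48 h exposure, 96-well plates. Endpoint: percent growth. Below 10 = active.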 A number with no mark means an inactive call. The source made the active and inactive calls.

Test systems include HCT-15 colon; HT29 colon; SNB-75 CNS; SNB-19 CNS; U251 CNS; PC-3 prostate; SK-MEL-5 melanoma; UACC-62 melanoma; LOX IMVI melanoma; SK-MEL-28 melanoma.
What all share (experiment): NCI-60 one-dose screen, 48 h (100 = growth as untreated, 0 = no growth, -100 = all killed)
Conditions in all cases: 10 µM unless noted

As to `CCCCN(CCCC)CC(CN(CC)CC)OC(=O)Nc1ccccc1` (stereo not given), the growth in the assay on HCT-15 colon is 63.4%; with HT29 colon, 37.1%; with SNB-75 CNS it was 78.3%; in the assay with SNB-19 CNS, 107%; in the assay with U251 CNS it was 96.8%; in the assay with PC-3 prostate, 89.6%. The growth in the assay with SK-MEL-5 melanoma is 100%; with UACC-62 melanoma, 111%; in the assay with LOX IMVI melanoma, 87.7%; in the assay with SK-MEL-28 melanoma, 105%.

For `Cc1cccc(C)c1NC(=O)CN(CC(C)C)CC(O)COc1ccccc1` (stereo not given), the growth in the assay with HCT-15 colon was 90.7%; in the assay with HT29 colon, 85.5%; with SNB-75 CNS it was 86.6%; with SNB-19 CNS, 108%; in the assay with U251 CNS it was 99.7%; in the assay on PC-3 prostate it was 86.3%. Besides, the growth in the assay on SK-MEL-5 melanoma was 95.5%; with UACC-62 melanoma, 83.9%; in the assay on LOX IMVI melanoma it was 95.3%; in the assay with SK-MEL-28 melanoma, 109%.

For the compound `C=C1C(=O)O[C@H]2[C@H]1CC/C(C=Nc1c(N)cc(C(F)(F)F)cc1Br)=C\CC[C@@]1(C)O[C@@H]21`, the growth with HCT-15 colon was -55.1% (active); with HT29 colon, -36.4% (active); in the assay on SNB-75 CNS, 76.1%; in the assay on SNB-19 CNS it was 33.7%; with U251 CNS, 25.7%; in the assay on PC-3 prostate it was 6.24% (active). In addition, the growth in the assay on SK-MEL-5 melanoma was 33.7%; in the assay with UACC-62 melanoma, 4.73% (active); in the assay on LOX IMVI melanoma it was -74.4% (active); in the assay with SK-MEL-28 melanoma, -12.3% (active).

Regarding `Cc1cccc(C)c1NCc1nnc(-c2ccco2)o1`, the growth was 103% in the assay with HCT-15 colon; 93.9% in the assay with HT29 colon; 85.5% in the assay on SNB-75 CNS; 101% in the assay on SNB-19 CNS; 96.9% in the assay on U251 CNS; 81% in the assay with PC-3 prostate. Besides, the growth is 96.3% in the assay on SK-MEL-5 melanoma, 90.1% with UACC-62 melanoma, 93.5% with LOX IMVI melanoma and 110% in the assay on SK-MEL-28 melanoma.

Turning to `C/C(=N/Nc1nc2ccccc2n1C)c1ccccn1`, the growth was 25.3% with HCT-15 colon; 14.7% in the assay on HT29 colon; 28% in the assay with SNB-75 CNS; 15.2% with SNB-19 CNS; 0.141% (active) with U251 CNS; 19.1% in the assay with PC-3 prostate. Moreover, the growth in the assay with SK-MEL-5 melanoma is -6.67% (active); in the assay with UACC-62 melanoma it was -26.5% (active); in the assay with LOX IMVI melanoma it was -39.4% (active); in the assay on SK-MEL-28 melanoma, 27.6%.

With `N#Cc1c(-c2ccc(F)cc2)nc(N=Nc2c(O)[nH]c3ccccc23)nc1N1CCOCC1`, the growth with HCT-15 colon is 66.9%; with HT29 colon, 78.4%; in the assay on SNB-75 CNS it was 22.5%; with SNB-19 CNS it was 70.1%; with U251 CNS it was 27.4%; in the assay on PC-3 prostate, 64.1%. In addition, the growth is 64.7% in the assay on SK-MEL-5 melanoma, 48.8% in the assay with UACC-62 melanoma, 74.9% in the assay with LOX IMVI melanoma and 72.3% in the assay with SK-MEL-28 melanoma.

As for `CCC[S@](=O)c1ccc2nc(NC(=O)OC)[nH]c2c1`, the growth with HCT-15 colon is 98.9%; in the assay with HT29 colon, 79.2%; in the assay on SNB-75 CNS, 86.2%; with SNB-19 CNS, 95.2%; in the assay on U251 CNS, 89.1%; in the assay with PC-3 prostate, 89.8%. In addition, the growth with SK-MEL-5 melanoma was 98.7%; in the assay on UACC-62 melanoma, 89.8%; in the assay on LOX IMVI melanoma, 96.5%; in the assay on SK-MEL-28 melanoma, 107%.

For the compound `Cc1[nH]c(N=Nc2ccccc2)nc1N=Nc1ccccc1`, the growth was 22.8% in the assay on HCT-15 colon; 31.2% with HT29 colon; 45.1% in the assay on SNB-75 CNS; 47.7% in the assay on SNB-19 CNS; 15.9% in the assay on U251 CNS; 36.4% in the assay with PC-3 prostate. Besides, the growth in the assay on SK-MEL-5 melanoma was 48.1%; in the assay on UACC-62 melanoma, -19.7% (active); in the assay with LOX IMVI melanoma it was 3.24% (active); in the assay on SK-MEL-28 melanoma, 52.2%.

Regarding `C#CCN1C(=O)c2ccccc2N(CC#C)C12CCN(Cc1cn(CC(=O)Nc3ccccc3C(N)=O)nn1)CC2`, the growth in the assay with HCT-15 colon was 86.8%; with HT29 colon, 85.1%; with SNB-75 CNS, 78.3%; with SNB-19 CNS, 90.5%; in the assay on U251 CNS, 97.2%; with PC-3 prostate it was 83.7%. The growth is 76.9% in the assay with SK-MEL-5 melanoma, 74.3% in the assay on UACC-62 melanoma, 87% with LOX IMVI melanoma and 93.4% in the assay with SK-MEL-28 melanoma.

With `C1=CC2=CC=C3C=CC=C4C(c5nc6c7ccccc7c7ccccc7c6[nH]5)=CC(=C1)C2C34` (stereo not given), the growth in the assay on HCT-15 colon was 90.8%; in the assay on HT29 colon, 102%; with SNB-75 CNS it was 102%; with SNB-19 CNS, 103%; in the assay on U251 CNS it was 104%; in the assay on PC-3 prostate it was 78.8%. In addition, the growth in the assay on SK-MEL-5 melanoma is 101%; in the assay with UACC-62 melanoma it was 61.6%; in the assay with LOX IMVI melanoma, 86.3%; in the assay on SK-MEL-28 melanoma, 107%.

`Cc1cnc(-c2ccc(-c3ccc(NC(=O)Nc4c(F)cc(F)cc4F)cc3F)c3c2C(=O)NC3)[nH]1`: the growth in the assay on HCT-15 colon is 49.4%; in the assay with HT29 colon, 27%; in the assay with SNB-75 CNS it was 17.3%; with SNB-19 CNS, 41.9%; in the assay on U251 CNS it was 8.19% (active); in the assay with PC-3 prostate, 39.7%. Moreover, the growth in the assay on SK-MEL-5 melanoma was 38.5%; in the assay on UACC-62 melanoma, 0.806% (active); in the assay with LOX IMVI melanoma, 32.9%; in the assay on SK-MEL-28 melanoma, 39.1%.

`CC1=C(CCCOC(=O)NCCCl)C2=C(C)C3(CC3)[C@@](C)(O)C(=O)C2=C1`: the growth in the assay with HCT-15 colon was 24.9%; with HT29 colon, 31.1%; in the assay with SNB-75 CNS it was 58.3%; in the assay with SNB-19 CNS, 57.3%; with U251 CNS, 54.2%; in the assay on PC-3 prostate, 38%. Moreover, the growth in the assay with SK-MEL-5 melanoma was 7.89% (active); with UACC-62 melanoma, 49.9%; in the assay on LOX IMVI melanoma, 61.1%; in the assay on SK-MEL-28 melanoma it was 69.3%.

`CCn1cc(C(=O)O)c(=O)c2cc(F)c(N3CCN(CC(=O)Nc4ccc(/C(C)=N/OC)cc4)CC3)cc21`: the growth was 90.5% in the assay with HCT-15 colon; 94% with HT29 colon; 76.8% in the assay on SNB-75 CNS; 91.7% in the assay with SNB-19 CNS; 94.3% in the assay on U251 CNS; 85.5% in the assay on PC-3 prostate. Moreover, the growth with SK-MEL-5 melanoma is 96.4%; in the assay on UACC-62 melanoma, 90.5%; with LOX IMVI melanoma, 80%; in the assay with SK-MEL-28 melanoma, 100%.
